Where “and” joins values, the source holds several entries; their conditions need not be identical. Identical values can stand only once. Out of some 340,000 compounds screened, about 2,000 (0.59%) were called active. Rule as the data show it: active = activation mostly above about 9.5% (no sharp cut-off); inactive = mostly below about 7.6%. For the sample, actives were picked, then their nearest neighbours and some compounds at random.
Each molecule was assayed against 5-hydroxytryptamine receptor 5A (Homo sapiens) (UniProt P47898) (assay: HTR5A agonists in luminescence cell assay, primary screen, counter-screen for OPRM1-OPRD1 heterodimer agonist project, full-deck HTS (AID 504692;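 also: 0% = cells with vehicle only and 100% = reference agonist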)). Conditions: cell-based, at 9.3 µM, hits give high values.
5-hydroxytryptamine receptor 5A (Homo sapiens), sequence (P47898 whole entry, looked up): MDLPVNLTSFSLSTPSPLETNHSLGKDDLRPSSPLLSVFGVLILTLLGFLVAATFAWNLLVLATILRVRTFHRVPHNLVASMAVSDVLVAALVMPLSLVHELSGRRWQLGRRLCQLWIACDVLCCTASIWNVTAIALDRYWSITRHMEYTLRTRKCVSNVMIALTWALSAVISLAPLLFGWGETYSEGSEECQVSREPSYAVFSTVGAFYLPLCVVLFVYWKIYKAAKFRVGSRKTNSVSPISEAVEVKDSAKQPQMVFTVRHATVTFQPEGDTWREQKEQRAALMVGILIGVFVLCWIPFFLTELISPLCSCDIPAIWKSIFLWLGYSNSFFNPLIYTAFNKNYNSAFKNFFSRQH

| Compound | activation |
| --- | --- |
| O=C(Cc1ccccc1)N1CCN(C2CCCCCC2)CC1 | 1.91% (inactive) |
| COC(=O)C(O)(c1ccc(NC(=O)c2ccco2)c(OC)c1)C(F)(F)F (stereo not given) | -2.39% (inactive) |
| CC[N+](CC)(CC)CCCCCCCCCC[N+](CC)(CC)CC | 2.35% (inactive) |
| COc1ccc(S(=O)(=O)NCc2ccc(C(=O)N3CCC4(CC3)OCCO4)cc2)cc1 | 3.27% (inactive) |
| CCOC(=O)c1c(C)c(C(=O)N2CCC3(CC2)OCCO3)c(C)n1CC | 10.3% (active) |
| COC1C(O)C(C)OC(OC2CCC3(C=O)C(CCC4C3CCC3(C)C(C5=CC(=O)OC5)CCC43O)C2)C1O (stereo not given) | 20% (active) |
| CCCCCCCCCCCCn1ccc(=N)cc1 | 14.5% (active) |
| CC(C)Oc1cccc(C(=O)C2CCCN(C3CCOCC3)C2)c1 (stereo not given) | 3.38% (inactive) |
| C[C@]12CC[C@H](O)C[C@H]1CC[C@@H]1C2CC[C@]2(C)[C@@H](C3=CC(=O)OC3)[C@@H](O)C[C@]12O (stereo not given in full) | 16.5% (inactive) |
| C/C=C/CC1(CC)C(=O)NC(=S)NC1=O | 0.5% (inactive) |
| CN(C)C(=O)Oc1cc(=O)n2c3c(cccc13)CCC2 | 2.56% (inactive) |
| CCOP(=O)(OCC)C(O)c1ccc(OC)cc1OC (stereo not given) | -1.32% (inactive) |
| Cc1ccc(-c2cc(C(=O)N3CCC4(CC3)OCCO4)no2)cc1 | 1.14% (inactive) |
| Oc1ccc2c3c1OC1[C@H](O)CC[C@@]4(O)[C@@H](C2)N(CC2CC2)CC[C@]314 (stereo not given in full) | 2.68% (inactive) and -1.51% (inactive) |
| Cc1cc(C(=O)OCC(=O)Nc2c(F)cccc2F)c(C)n1C1CC1 | -0.58% (inactive) |
